Test results reported in PubChem BioAssay (Tox21).
Records with an inconclusive call do not appear. A number with no mark means an inactive call. Active and inactive are the calls of the source. Calls follow the shape of the dose curve; as a rule, active = well fitted activation curve with a large enough effect in the repeat runs; inconclusive = weak or mixed curves; inactive = flat fitted curve, though single readings scatter.

assay: A CellTox Green Cytotoxicity Assay to monitor cytotoxicity in HEK293 cells - 24 hour (AID 1224875); details: CellTox Green fluorescence; series mostly up to 76.8 µM; activity change: at the top concentration
Procedure, shortened: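 Dead-cell fluorescence measured kinetically: asymmetric cyanine dye, HEK293, 600 cells/well, 5 h settle, 23 nL cpd/DMSO, 37 C, reads 0–40 h every 8 h.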
% is scaled to controls: 0 for no effect and ±100 for the full control effect; potency is read from the fitted curve at half-maximal effect.
Also: nearly all actives have a fitted effect of over 45% in size.

SMILES	activity change	Potency
N#CC(C#N)=NNc1cccc(Cl)c1	-1.56%	
Oc1cc(Cl)c(Cl)c(Cl)c1Cl	23%	
CN(C)c1ccc(N)cc1	29.9%	
Nc1ccc(N=Nc2ccccc2)cc1	-7%	
CCO/N=C(\CC)C1=C(O)CC(c2c(C)cc(C)cc2C)CC1=O (configuration not stated)	-0.633%	
COC(=O)N(OC)c1ccccc1COc1ccn(-c2ccc(Cl)cc2)n1	1.07%	
CCNc1nc(NC(C)C(C)C)nc(SC)n1 (configuration not stated)	-10.1%	
Brc1ccc(Oc2ccc(Br)cc2Br)c(Br)c1	4.96%	
O=S(=O)(NS(=O)(=O)C(F)(F)F)C(F)(F)F	6.18%	
CC(C)[C@@H](Nc1ccc(C(F)(F)F)cc1Cl)C(=O)OC(C#N)c1cccc(Oc2ccccc2)c1 (some centres not stated)	-4.6%	
CC(C)Br	-3.22%	
CC(C)N(C(=O)SC/C(Cl)=C/Cl)C(C)C	25.6%	
Oc1ccc([C@H]2CNCc3c2ccc(O)c3O)cc1O		26.8 µM (active)
CC(=O)C(Cl)C(=O)N(C)C (configuration not stated)	29.8%	
Cc1cc(C2CC2)nc(Nc2ccccc2)n1	14.5%	
Cc1c([N+](=O)[O-])cc2c(c1[N+](=O)[O-])C(C)(C)CC2(C)C	28.1%	
CC(C)=CCN1CC[C@@]2(C)c3cc(O)ccc3C[C@@H]1[C@@H]2C	-8.31%	
C[C@]12Cc3cn[nH]c3C[C@@H]1CC[C@@H]1[C@@H]2CC[C@@]2(C)[C@H]1CC[C@]2(C)O	-0.733% [at 35.3 µM, hits give high values]	
c1ccc2c(c1)cc1ccc3cccc4ccc2c1c34	14.8%	
CC1(C)[C@H](/C=C2\CCSC2=O)[C@@H]1C(=O)OCc1coc(Cc2ccccc2)c1	9.32%	
CC(C)N(C(=O)CCl)c1ccccc1		inactive
FC(F)C(F)(F)OCC(Cn1cncn1)c1ccc(Cl)cc1Cl (configuration not stated)	24.1%	

assay: A CellTox Green Cytotoxicity Assay to monitor cytotoxicity in HepG2 cells - 16 hour (AID 1224876); details: CellTox Green fluorescence; series mostly up to 76.8 µM; cytotoxicity increase: at the top concentration
Procedure, shortened: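 First, HepG2 cells (600/well) mixed with reagent were plated; second, after 5 h at 37 C they received compounds via pintool; third, fluorescence was measured at 0 h through 40 h at 8 h intervals.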

SMILES	cytotoxicity increase	Potency
Oc1cc(Cl)c(Cl)c(Cl)c1Cl	3.85%	
CN(C)c1ccc(N)cc1	0%	
Nc1ccc(N=Nc2ccccc2)cc1	5.84%	
COC(=O)N(OC)c1ccccc1COc1ccn(-c2ccc(Cl)cc2)n1	-17.2%	
CCNc1nc(NC(C)C(C)C)nc(SC)n1 (configuration not stated)	-0.946%	
Brc1ccc(Oc2ccc(Br)cc2Br)c(Br)c1	-6.13%	
c1ccc(Nc2ccc(Nc3ccccc3)cc2)cc1	-1.91%	
Nc1ccccc1-c1ccccc1	5.15%	
CC(C)[C@@H](Nc1ccc(C(F)(F)F)cc1Cl)C(=O)OC(C#N)c1cccc(Oc2ccccc2)c1 (some centres not stated)	-9.35%	
CC(C)Br	-2.24%	
CC(C)N(C(=O)SC/C(Cl)=C/Cl)C(C)C	11.2%	
C[C@]12CC[C@H]3[C@@H](CCC4=CC(=O)CC[C@@H]43)[C@@H]1CC[C@@H]2OC(=O)CCc1ccco1	-4.49% [at 35.3 µM]	
COC(=O)c1cc(Oc2ccc(Cl)cc2Cl)ccc1[N+](=O)[O-]	-12%	
CC1(C)C(C=C(Cl)Cl)C1C(=O)OC(C#N)c1ccc(F)c(Oc2ccccc2)c1 (configuration not stated)	-19%	
CCC(C)Nc1c([N+](=O)[O-])cc(C(C)(C)C)cc1[N+](=O)[O-] (configuration not stated)	2.25%	
Oc1ccc([C@H]2CNCc3c2ccc(O)c3O)cc1O		23.9 µM (active)
Cc1c([N+](=O)[O-])cc2c(c1[N+](=O)[O-])C(C)(C)CC2(C)C	-18%	
Oc1cc(Cl)cc(Cl)c1	7.29%	
O=C(NC(=O)c1ccccc1Cl)Nc1ccc(OC(F)(F)F)cc1	-7.9%	
C#CCC1=C(C)C(OC(=O)C2C(C=C(C)C)C2(C)C)CC1=O (configuration not stated)	-1.11%	
c1ccc2c(c1)cc1ccc3cccc4ccc2c1c34	2.39%	
Cc1ccc2cc3c(ccc4ccccc43)c3c2c1CC3	-1.31% [at 35.3 µM]	
Oc1ccc2[nH]cc(CCCCN3CC=C(c4ccccc4)CC3)c2c1	15.9% [at 35.3 µM]	
CC1(C)[C@H](/C=C2\CCSC2=O)[C@@H]1C(=O)OCc1coc(Cc2ccccc2)c1	-14.4%	
CC(C)N(C(=O)CCl)c1ccccc1		inactive
